Source: PubChem (National Center for Advancing Translational Sciences (NCATS))
In the library only some 1.8% were active in any assay of this set; here they are far more common.
TSHR antagonist: blocks TSH signaling through the human TSH receptor; P16473; TSHR-expressing cells, TSH-stimulated cAMP HTRF, 2 h; stronger effect = lower value; activity change, negative = inhibition, % at 11.5 µM; 330,000 compounds, 0.2% hits; AID 504810;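 active = activity change below a set negative limit, meaning inhibition stronger than a set level, cut at about -70% in these data; inconclusive = activity change between two set negative limits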; also: % is scaled to controls: 0 for no effect and ±100 for the full control effect
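Competitive HTRF cAMP read-out (cryptate anti-cAMP antibody, cAMP-d2; 30 min, room temperature) in freshly harvested TSHR cells. Compounds added before TSH at EC80 (4nM final), followed by 2 hours' incubation at 37 deg C.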
PTHR1 agonist: agonists of human PTHR1 parathyroid hormone receptor. HEK293 GP2 PTHR1 cells, GloSensor cAMP luminescence, 1 h. 410,000 compounds, 0.075% hits. Q03431. Potency, µM (series often up to 115 µM), for the others: at the highest dose activation, most hits filed as activators. AID 743266; also: potency is read from the fitted curve at half-maximal effect; nearly all actives have a fitted effect of over 55% in size
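HEK-293-derived GP2 cells expressing PTHR1 and a GloSensor cAMP reporter, 3,000/well, plated overnight, given luciferin plus IBMX (each 0.5 mM as added) for 1 h at 37 °C, then compound for 1 h at 37 °C. Luminescence was read after 15 min at room temperature.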
GLP1R cytotox: cytotoxicity in counter-screen for GLP-1R inverse agonists; HEK293 cAMP-luciferase reporter cells, luminescence, 24 h; Potency, µM (titrated, usually from 38.3 µM), inactives show at the highest dose activity change, negative = inhibition, hits mostly inhibitors; 410,000 compounds, 0.13% hits; AID 624418;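 also: loss of luciferase light is scored as toxicity; potency is read from the fitted curve at half-maximal effect; % is scaled to controls: 0 for no effect and ±100 for the full control effect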
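1536-well qHTS counterscreen of the MLSMR; 200 cells/uL, 12 h pre-incubation, 23 nL cpd, 24 h at 37 deg C 5% CO2, luciferase detection reagent, 12 min RT, luminescence. Inhibition = undesired.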
GLP1R ag: activates the human GLP-1 receptor; 380,000 compounds, 0.007% hits; HEK293 GLP-1R CRE-luciferase, luminescence, 4-6 h; cells express a hypersensitive GLP-1R form; Potency, µM (top dose mostly 45.6 µM), for inactives: at the highest dose activation, most hits filed as activators; AID 624172; also: potency is read from the fitted curve at half-maximal effect; % of control where 0% means no effect
GLP1R inv ag: acts as inverse agonist at human GLP-1 receptor; P43220; HEK293 GLP-1R CRE-luciferase, luminescence, 24 h; GLP-1R form is constitutively active; Potency, µM (doses to about 38.3 µM), for inactives: at the highest dose activity change, negative = inhibition, hits mostly inhibitors; 410,000 compounds, 1.6% hits; also: potency is read from the fitted curve at half-maximal effect; % is scaled to controls: 0 for no effect and ±100 for the full control effect; nearly all actives have a fitted effect of over 55% in size
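GLP-1R inverse agonism mode: basal reporter luminescence in engineered HEK293 cells measured after one day of compound exposure at 37 deg C, with a 12 min room-temperature detection step.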
Starred values were filed as active, the others as inactive; i = inactive; u = inconclusive; x = no result given; [ ] = dose if it differs, or a comment. Unless noted, calls follow the shape of the dose curve; as a rule, active = well fitted curve in the direction sought with a large enough effect; inconclusive = small, poorly fitted or top-dose-only effect, or another doubt; inactive = no such curve, though single readings can be large; an effect the other way counts as inactive or inconclusive.

SMILES | TSHR antagonist | PTHR1 agonist | GLP1R cytotox | GLP1R ag | GLP1R inv ag
Cc1ccc(Cn2ccsc2=NC(=O)CCl)cc1 | 6 | -67% | -40% | 20% | 10µM*
CCOC(=O)c1ccc(NC(=O)CSc2nccn2-c2cc(C)cc(C)c2)cc1 | x | -22% | 0% | 12% | 12%
Cc1ccc(NC(=O)CN(C)C(=O)c2cccc(S(=O)(=O)N3CCc4ccccc43)c2)cc1 | 19 | -19% | -7% | -6% | 11µM*
CN(C)c1ccc(C(CNC(=O)COc2ccc(Cl)cc2)N2CCCC2)cc1 (centres undefined) | -1 | i | -22% | 13% | 11µM*
O=C(C1COc2ccccc2O1)N1CCN(Cc2ccc(Br)cc2F)CC1 (centres undefined) | -11 | -92% | 7% | 7% | 11µM*
O=C(Cn1ccn(-c2ccc(F)c(F)c2)c(=O)c1=O)NCc1ccccc1 | x | i | -4% | x | -8%
CCN1CCN(CC(=O)Nc2ccc(S(=O)(=O)N3C(C)CCCC3C)cc2)CC1 (centres undefined) | 7 | i | 4% | 12% | 11µM*
CCN(CC)S(=O)(=O)c1ccc2oc(C(=O)NCc3ccc(F)cc3)c(C)c2c1 | -16 | -58%[57.5 µM] | -2% | 11% | 3.5µM*
CC(C)(C)c1csc(NC(=O)c2ccc(Br)o2)n1 | -14 | -14% | 0% | 1% | 10µM*
Cc1cccc(N2CCN(C(=O)c3ccc(Cl)c(S(=O)(=O)N4CCc5ccccc5C4)c3)CC2)c1C | 9 | -9% | 1% | -3% | 7.1µM*
O=C(Cc1ccccc1)N/N=C/c1ccc2cccc(O)c2n1 | 10 | -6% | 5.6µM* | 6% | u
COc1cccc(NC(=O)Nc2ccncc2)c1 | -13 | i | 6% | 2% | -4%
COc1ccc(C(=O)Nc2ccc(C)cn2)c(OC)c1 | -7 | -77%[57.5 µM] | 8% | -18% | 2µM*
NC(=O)C1=CN(C2OC(COP(=O)(O)OP(=O)(O)OC[C@H]3O[C@@H](n4cnc5c(N)ncnc54)[C@H](OP(=O)(O)O)[C@@H]3O)C(O)C2O)C=CC1 (some centres undefined) | -14 | x | x | x | x
O=C1CC(c2ccc(Cl)cc2)Sc2nc(-c3ccc(F)cc3)nn21 (centres undefined) | x | i | 1% | x | 4%
CCCCn1c(-c2nonc2N)nc2ccccc21 | -4 | -11% | 4% | -5% | -6%
Cc1ccc2nc(N3CCN(CCO)CC3)nc(-c3ccccc3)c2c1 | -8 | i | 68% | 21% | 6.3µM*
COc1ccc(NC(=S)NC(NC(=O)c2cccc(C)c2)C(Cl)(Cl)Cl)c([N+](=O)[O-])c1 (centres undefined) | -3 | -15%[57.5 µM] | u | -8% | 8.9µM*
CC(C)c1ccccc1-n1c(SCC(=O)N2CCc3ccccc3C2)nc2ccccc2c1=O | -1 | -19% | 6% | 14% | 10µM*
CCOc1cc(CNC(=O)c2ccccc2NC(=O)c2nsc3ccccc23)ccc1OC | x | -21% | -24% | x | -8%
CCOc1cc(N2CCOCC2)c(OCC)cc1NC(=O)c1cc(S(=O)(=O)N2CCOCC2)ccc1C | -82* | i | -2% | 1% | 17%
CN(C)CCNC(=O)c1cccc2nc3c(ccc4ccccc43)nc12 | x | -20% | 11% | -10% | 8.9µM*
CCOc1ccc(C(C(=O)NCC2CCCO2)N(C(=O)c2snc(C(N)=O)c2N)c2ccc(F)cc2)cc1 (centres undefined) | 0 | i | 1% | 3% | -24%
Cc1ccccc1NS(=O)(=O)c1ccc2[nH]cc(C(=O)NC3CCCCC3)c(=O)c2c1 | -13 | -3% | -23% | x | 10µM*
CN(C)C/C=C/C(O)(c1ccccc1)c1ccccc1 | -7 | i | -12% | 1% | -25%
COC(=O)N=Nc1c(O)n(Cc2ccccc2)c2ccccc12 | 7 | -2% | -6% | 13% | 29%
